Test system: RIVA
Experiment: growth inhibition by drug alone (1 - RLU/untreated control) (fraction); higher = stronger inhibition
Conditions: 177Lu-lilotomab satetraxetan 0 ug/ml
Protocol: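 RIVA (RI-1) ABC-DLBCL cells were pretreated or not for 18 h with 0.5 ug/ml 177Lu-lilotomab satetraxetan (600 MBq/mg), washed and seeded (3000 cells/well) on 384-well plates pre-printed with the Selleck Cambridge Cancer Compound library. Viability was read by RealTime-Glo luminescence on days 3-6 after seeding. Effect = 1 - RLU/mean RLU of the 48 untreated no-drug control wells per plate; Bliss score = (M-E)/(1-Fa).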

Compound | growth inhibition by drug alone (10 nM, time (day): 3) | growth inhibition by drug alone (10 nM, time (day): 4) | growth inhibition by drug alone (10 nM, time (day): 5) | growth inhibition by drug alone (10 nM, time (day): 6) | growth inhibition by drug alone (100 nM, time (day): 3) | growth inhibition by drug alone (100 nM, time (day): 4) | growth inhibition by drug alone (100 nM, time (day): 5) | growth inhibition by drug alone (100 nM, time (day): 6)
COc1ccc2c(c1)CCC1C2CCC2(C)C(NCCCCCCN3C(=O)C=CC3=O)CCC12 (stereo not given) | -0.042 | -0.062 | -0.0736 | -0.13 | -0.374 | -0.291 | -0.321 | -0.444
C=CCn1c(=O)c2cnc(Nc3ccc(N4CCN(C)CC4)cc3)nc2n1-c1cccc(C(C)(C)O)n1 | -0.0778 | -0.0715 | -0.175 | -0.482 | -0.508 | -0.354 | -0.45 | -0.813
CN(Cc1cnc2nc(N)nc(N)c2n1)c1ccc(C(=O)N[C@@H](CCC(=O)O)C(=O)O)cc1 [Abitrexate (Methotrexate)] | -0.206 | -0.255 | -0.282 | -0.39 | -0.038 | -0.184 | -0.173 | -0.287
CC[C@]1(O)C[C@@H]2CN(CCc3c([nH]c4ccccc34)[C@@](C(=O)OC)(c3cc4c(cc3OC)N(C)[C@H]3[C@@](O)(C(=O)OC)[C@H](OC(C)=O)[C@]5(CC)C=CCN6CC[C@]43[C@@H]65)C2)C1 [Vinblastine] | 0.0866 | 0.101 | 0.0372 | -0.193 | 0.546 | 0.442 | 0.393 | 0.337
COc1cc2c(cc1O)CC[C@@H]1[C@@H]2CC[C@]2(C)[C@@H](O)CC[C@@H]12 [2-Methoxyestradiol] | -0.258 | -0.3 | -0.405 | -0.422 | -0.594 | -0.529 | -0.534 | -0.63
